PubChem BioAssay (NCATS)
Several values for one entry are separate records, joined by “and”; a condition that tells them apart may be missing. Equal values may be shown once. Results filed as inconclusive are left out. A call without a number means that no potency is given here. Activity calls are given as the source filed them. Unless noted, calls follow the shape of the dose curve; as a rule, active = well fitted curve in the direction sought with a large enough effect; inconclusive = small, poorly fitted or top-dose-only effect, or another doubt; inactive = no such curve, though single readings can be large; an effect the other way counts as inactive or inconclusive.

Key:
[1] = Cell Viability - LYMP2-022 (AID 987); also: nearly all actives have a fitted effect of over 55% in size; also: potency is read from the fitted curve at half-maximal effect
How it was run: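 In this qHTS cytotoxicity screen, compound titrations were incubated 24 hr at 37 C with human lymphoblastoid cells in complete medium. Luciferase-based ATP luminescence provided the viability signal.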

[2] = Cell Viability - LYMP2-024 (AID 988); also: nearly all actives have a fitted effect of over 60% in size; also: potency is read from the fitted curve at half-maximal effect
How it was run: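 Cells at 2500 per well received compound for 24 hr after a 5 hr settling period. Viability was scored by CellTiter-Glo luminescence, with AC50 from Hill fits.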

[3] = Cell Viability - LYMP1-002 - Assay at 24 hr (AID 993); also: potency is read from the fitted curve at half-maximal effect
How it was run: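 Viability was judged from intracellular ATP using a luciferase read-out, following a 24-hour compound incubation at 37 C of lymphoblastoid cells seeded at 2500 per well. Concentration-response data were fitted to the Hill equation for AC50.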

[4] = Cell Viability - LYMP1-002 - Assay at 40 hr (AID 994); also: nearly all actives have a fitted effect of over 60% in size; also: potency is read from the fitted curve at half-maximal effect
How it was run: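 Concentration-dependent ATP loss after 40 hr treatment at 37 C defined toxicity; AC50 values were obtained by fitting the standard Hill equation.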

[5] = target: Alpha-galactosidase (Coffea arabica) (UniProt Q42656); experiment: Counterscreen for Glucocerebrosidase Inhibitors: qHTS Assay for Coffee Bean alpha-Galactosidase at pH 5.9 (AID 998)
Alpha-galactosidase (Coffea arabica), sequence (Q42656 whole entry, looked up): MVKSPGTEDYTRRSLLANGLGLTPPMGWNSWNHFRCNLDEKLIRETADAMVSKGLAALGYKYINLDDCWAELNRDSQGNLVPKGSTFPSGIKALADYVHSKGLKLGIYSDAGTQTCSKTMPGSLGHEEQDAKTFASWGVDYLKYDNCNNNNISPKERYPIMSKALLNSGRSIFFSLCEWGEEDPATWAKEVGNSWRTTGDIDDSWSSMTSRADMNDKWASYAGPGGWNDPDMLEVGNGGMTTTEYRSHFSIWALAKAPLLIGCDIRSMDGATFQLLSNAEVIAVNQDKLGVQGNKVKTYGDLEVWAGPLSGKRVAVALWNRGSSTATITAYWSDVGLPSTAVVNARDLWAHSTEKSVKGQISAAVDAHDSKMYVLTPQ
How it was run: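 Enzyme 2 nM + cpd (0.7 nM–77 uM titration) + 4-MU-alpha-Gal 80 uM, pH 5.9 citrate/Tween-20, RT 20 min, NaOH/glycine stop pH 10, fluor 365/440. Normalized to no-enzyme and full-activity controls; Hill-fit AC50.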

[6] = target: DNA repair nuclease/redox regulator APEX1 (Homo sapiens) (UniProt P27695); experiment: qHTS Validation Assay for Inhibitors of the Human Apurinic/apyrimidinic Endonuclease 1 (APE1) (AID 1705;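 also: TAMRA fluorescence gain over two minutes as APE1 cuts a quenched THF abasic duplex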)
DNA repair nuclease/redox regulator APEX1 (Homo sapiens), sequence (P27695 whole entry, looked up): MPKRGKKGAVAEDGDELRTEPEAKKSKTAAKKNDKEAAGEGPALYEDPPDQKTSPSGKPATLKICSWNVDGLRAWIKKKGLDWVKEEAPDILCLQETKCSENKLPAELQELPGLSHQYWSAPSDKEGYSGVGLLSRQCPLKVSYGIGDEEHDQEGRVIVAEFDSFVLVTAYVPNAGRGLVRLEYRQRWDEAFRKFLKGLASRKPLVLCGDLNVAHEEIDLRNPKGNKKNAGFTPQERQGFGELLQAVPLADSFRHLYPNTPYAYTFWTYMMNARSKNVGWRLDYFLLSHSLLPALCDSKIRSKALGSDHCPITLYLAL
How it was run: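 Read-out: TAMRA fluorescence (525 nm ex, 598 nm em) from cleavage of a quenched THF abasic-site duplex, 50 nM final; activity taken as intensity change between third and first of three reads 60 s apart.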

[7] = target: Alpha-galactosidase A (Homo sapiens) (UniProt P06280); experiment: Counterscreen for Glucocerebrosidase Inhibitors: qHTS Assay for Human alpha-Galactosidase at pH 4.5 (AID 992)
Alpha-galactosidase A (Homo sapiens), sequence (P06280 whole entry, looked up): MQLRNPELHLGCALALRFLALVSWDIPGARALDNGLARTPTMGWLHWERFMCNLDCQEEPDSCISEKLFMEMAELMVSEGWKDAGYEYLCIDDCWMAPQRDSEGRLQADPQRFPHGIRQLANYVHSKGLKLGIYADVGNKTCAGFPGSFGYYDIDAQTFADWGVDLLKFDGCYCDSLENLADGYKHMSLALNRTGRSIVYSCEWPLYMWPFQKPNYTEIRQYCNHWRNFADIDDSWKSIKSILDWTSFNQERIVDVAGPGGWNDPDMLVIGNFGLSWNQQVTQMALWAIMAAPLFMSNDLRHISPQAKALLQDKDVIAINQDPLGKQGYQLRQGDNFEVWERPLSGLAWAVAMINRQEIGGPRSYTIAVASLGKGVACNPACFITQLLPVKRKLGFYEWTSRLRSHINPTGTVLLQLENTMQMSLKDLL
How it was run: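 Steps: enzyme (2 nM final), then compound across 0.7 nM to 77 uM, then 80 uM fluorogenic galactopyranoside substrate; incubate 20 min at room temperature; quench at pH 10; measure fluorescence at 365/440 nm.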

[8] = Cell Viability - LYMP2-026 (AID 989);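 also: cells exposed to compound for 24 h at 37 °C; nearly all actives have a fitted effect of over 50% in size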
How it was run: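 Acute toxicity screen in complete culture medium, with 24 hr compound exposure at 37 C. Viability read as cellular ATP via luciferase reaction, with tetraoctylammonium bromide (6.4pM to 92 uM) as positive control.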

[9] = qHTS Assay for Lipid Storage Modulators (AID 1519; calls by dose curve); conditions: Drosophila S3 cells, BODIPY lipid droplet/cell ratio, laser cytometry, cells loaded with oleic acid; for activity change, negative = inhibition: at 57.5 µM (top of the series)
How it was run: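 Cells seeded at 5,000 per well were treated with compounds over a concentration series and loaded with oleic acid (400 uM, as added). Lipid droplet fluorescence (488 nm excitation, 500-530 nm channel) was read by laser-scanning cytometry and normalized to 20 uM Triacsin C.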

[10] = measured here: cell count channel max response
[11] = measured here: lipid channel max response

With `N[C@@H](Cc1ccc(N(CCCl)CCCl)cc1)C(=O)O` the Potency [1] was 15.8 µM (active), the Potency [2] was 20 µM (active) and the Potency [3] was “inactive”. The Potency [4] was “inactive”.
With `COc1ccc(Cc2nccc3cc(OC)c(OC)cc23)cc1OC` the outcome [5] was “inactive” and the outcome [6] was “inactive”.
For `CC(C)(C)NC(=O)[C@H]1CC[C@H]2[C@@H]3CC[C@H]4NC(=O)C=C[C@]4(C)[C@H]3CC[C@]12C`, the outcome [5] was “inactive”.
In the case of `COC[C@H]1OC(=O)c2coc3c2[C@@]1(C)C1=C(C3=O)C2CCC(=O)[C@@]2(C)C[C@H]1OC(C)=O` (some centres undefined), the outcome [6] is reported as “inactive”.
With `CC[N+](CC)(CC)CC` the outcome [5] was “inactive” and the outcome [6] was “inactive”.
For `Nc1nc2c(ncn2COC(CO)CO)c(=O)[nH]1`, the outcome [5] was “inactive”.
In the case of `N[C@@H]1C[C@H]1c1ccccc1`, the outcome [7] is reported as “inactive” and the outcome [5] is reported as “inactive”.
In the case of `OCCOc1ccccc1`, the Potency [1] is reported as “inactive”, the Potency [2] is reported as “inactive” and the outcome [8] is reported as “inactive”. The Potency [3] was “inactive” and the Potency [4] was “inactive”.
With `O=C1CCc2cc(OCCCCc3nnnn3C3CCCCC3)ccc2N1` the outcome [5] was “inactive”.
For `NCC(O)c1ccc(O)cc1` (centres undefined), the Potency [1] was “inactive”, the Potency [2] was “inactive” and the outcome [8] was “inactive”. For the same compound, the Potency [3] was “inactive”, the Potency [4] was “inactive” and the activity change, negative = inhibition [9] was 5.18% (inactive). The max response [9, 10] was 15.4% and the max response [9, 11] was 23.7%.
With `C=C(C)[C@H]1Cc2c(ccc3c2O[C@@H]2COc4cc(OC)c(OC)cc4[C@@H]2C3=O)O1` the outcome [6] was “inactive”.
With `CCCN1CCC[C@@H]2Cc3nc(N)ncc3C[C@H]21` the outcome [7] was “inactive”, the outcome [5] was “inactive” and the outcome [6] was “inactive”.
For `CCC1(c2ccccc2)C(=O)NCNC1=O`, the outcome [5] was “inactive”.
In the case of `CC/C(=C(\c1ccccc1)c1ccc(OCCN(C)C)cc1)c1ccccc1`, the outcome [5] is reported as “inactive”.
With `O=C1NC(=O)C(c2ccccc2)(c2ccccc2)N1` the outcome [5] was “inactive”.
For `CNCC(O)c1ccc(O)cc1` (centres undefined), the Potency [1] was “inactive”, the Potency [2] was “inactive” and the outcome [8] was “inactive”. For the same compound, the outcome [7] was “inactive”, the Potency [3] was “inactive” and the Potency [4] was “inactive”. For the same compound, the outcome [5] was “inactive” and the outcome [6] was “inactive”.
With `OCCN1CCN(CCCN2c3ccccc3Sc3ccc(C(F)(F)F)cc32)CC1` the outcome [5] was “inactive”.
With `Oc1ccccc1-c1ccccc1` the Potency [1] was “inactive”, the Potency [2] was “inactive” and the outcome [8] was “inactive”. For the same compound, the Potency [3] was “inactive” and the Potency [4] was “inactive”.
With `Oc1ccc(Cl)cc1Cc1ccccc1` the Potency [1] was “inactive”, the Potency [2] was “inactive” and the outcome [8] was “inactive”. The Potency [3] was “inactive” and the Potency [4] was “inactive”.
With `CN(C)C(=O)C(CCN1CCC(O)(c2ccc(Cl)cc2)CC1)(c1ccccc1)c1ccccc1` the outcome [5] was “inactive”, the activity change, negative = inhibition [9] was -2.05% (inactive) and the max response [9, 10] was -1%. The max response [9, 11] was -2.23%.
For `N#CC(C#N)=Cc1ccc(O)c(O)c1`, the outcome [7] was “inactive”, the outcome [5] was “inactive” and the outcome [6] was “inactive”.
With `Oc1cccc2cccnc12` the Potency [1] was 10 µM (active) and 6.31 µM (active), the Potency [2] was 7.94 µM (active) and the Potency [3] was 25.1 µM (active). For the same compound, the activity change, negative = inhibition [9] was 3.44% (inactive), the max response [9, 10] was -2.95% and the max response [9, 11] was 3.47%.
With `Clc1ccc(COC(Cn2ccnc2)c2ccc(Cl)cc2Cl)cc1` (centres undefined) the Potency [3] was “inactive”, the Potency [4] was 50.1 µM (active) and the activity change, negative = inhibition [9] was -5.83% (inactive). It also gave a max response [9, 10] of -16.9% and a max response [9, 11] of -20.8%.
In the case of `c1ccc2c(c1)Nc1ccccc1S2`, the Potency [1] is reported as “inactive”, the Potency [2] is reported as “inactive” and the outcome [8] is reported as “inactive”. For the same compound, the Potency [3] was “inactive” and the Potency [4] was “inactive”.
In the case of `CCOP(=S)(OCC)Oc1cc(C)nc(C(C)C)n1`, the Potency [1] is reported as “inactive”, the Potency [2] is reported as “inactive” and the outcome [8] is reported as “inactive”. The Potency [3] was “inactive” and the Potency [4] was “inactive”.
For `Nc1nc(N)c2nc(-c3ccccc3)c(N)nc2n1`, the outcome [5] was “inactive”.
For `CN1CCN(CCCN2c3ccccc3Sc3ccc(Cl)cc32)CC1`, the outcome [5] was “inactive”.
For `O=C(C1CCCCC1)N1CC(=O)N2CCc3ccccc3C2C1` (centres undefined), the outcome [5] was “inactive”.
